Results reported in PubChem BioAssay (NCI).
Several values for one entry are separate records, joined by “and”; a condition that tells them apart may be missing. Equal values may be shown once. The panel holds about 79,000 compounds, 15% with a hit somewhere; the sample as a whole holds those more often. Some structures have more than one record in an assay (separate samples or runs), and their calls can disagree. Activity calls are given as the source filed them. Rule as the data show it: active = growth inhibition above about 70%; inactive = the rest.

Tests used:
[1] = NCI Yeast Anticancer Drug Screen. Data for the rad50 strain (AID 155);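 also: 0% = growth of vehicle-only cultures of the same strain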; conditions: S. cerevisiae rad50 strain growth inhibition; at 50.0 µM; stronger effect = higher value
Method in brief: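 A DNA repair-deficient yeast mutant serves as the test organism; compound-induced growth inhibition is calculated against vehicle-treated cells.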

[2] = NCI Yeast Anticancer Drug Screen. Data for the mec2-1 strain (AID 157); conditions: S. cerevisiae mec2-1 strain, at 50.0 µM, stronger effect = higher value
Method in brief: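 Using mec2-1 yeast: add compound, measure growth, express inhibition versus vehicle-treated cultures.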

[3] = NCI Yeast Anticancer Drug Screen. Data for the sgs1 mgt1 strain (AID 161);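 also: 0% = growth of cultures given vehicle only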; conditions: S. cerevisiae sgs1 mgt1 strain, at 50.0 µM, stronger effect = higher value
Method in brief: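 Growth of a repair-deficient yeast mutant was monitored after compound treatment and expressed as inhibition relative to vehicle-treated cultures.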

[4] = NCI Yeast Anticancer Drug Screen. Data for the cln2 rad14 strain (AID 165);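 also: 0% = growth equal to vehicle treated cultures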; conditions: S. cerevisiae cln2 rad14 strain, at 50.0 µM, stronger effect = higher value
Method in brief: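 Yeast strain cln2 rad14, bearing defects in cell cycle control and DNA repair, serves as the test system; values reflect growth inhibition compared with vehicle.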

[5] = NCI Yeast Anticancer Drug Screen. Data for the bub3 strain (AID 167); conditions: S. cerevisiae bub3 mutant strain, at 50.0 µM, stronger effect = higher value
Method in brief: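 Inhibition values come from growth of compound-treated mutant yeast normalised to vehicle-treated controls.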

[6] = NCI Yeast Anticancer Drug Screen. Data for the mlh1 rad18 strain (AID 175); conditions: S. cerevisiae mlh1 rad18 strain growth inhibition; at 50.0 µM; stronger effect = higher value
Method in brief: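 Steps: expose repair-defective yeast to compound; measure growth; express inhibition against vehicle-treated controls.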

Measured: growth inhibition

CCOC(CBr)OCC
inactive: [1] 14.4% | [2] -4.75% | [3] 0.45% | [4] -25.7% | [5] 7.55% | [6] 20.8%

CC(C)NCC(=O)c1ccc(O)c(O)c1
inactive: [1] 4.9% and -5.1% | [2] -19.3% and 4.45% | [3] -21.8% | [4] -7.25% | [5] -26.1% | [6] 7.7% and -10.9%

COCCOC(=O)CCl
inactive: [1] -4.35% | [2] 0.4% | [3] 10.9% | [4] 0.45% | [5] -0.7% | [6] 25.5%

CCC(CC)(COC(=O)C(O)(c1ccccc1)c1ccccc1)C[N+](C)(C)C
inactive: [1] -4.45% | [2] -2.85% | [3] 1% | [4] -24.9% | [5] 0.5% | [6] -12.7%

Nc1nc(N)n2c(N)nnc2n1
inactive: [1] -3.4% | [2] -19.4% | [3] -0.25% | [4] 1.5% | [5] 4.65% | [6] 13.7%

O=C([O-])C[SH2+].[Co+3].[NH-]CC[NH-].[NH-]CC[NH-].[O-][Cl+3]([O-])([O-])O
inactive: [1] 7.4% | [2] 20.1% | [3] 14.3% | [4] -16.6% | [5] 17.4% | [6] 20.4%

Cc1ccc(Cl)c([N+](=O)[O-])c1
inactive: [1] -23.7% | [2] -52.5% | [3] -30.4% | [4] -3.25% | [5] -20.1% | [6] -9.75%

NC(=S)N=C(N)N
inactive: [1] 11.8% | [2] -3.55% | [3] -6.25% | [4] -10.4% | [5] 8.4% | [6] 9.85%

O=P(O)(O)CCCCP(=O)(O)O.[Zn+2]
inactive: [1] -3.05% | [2] -2.45% | [3] 1.6% | [4] -5.1% | [5] 3.75% | [6] 7.05%

O=[N+]([O-])c1cc(C2CCCCC2)c(O)c([N+](=O)[O-])c1
18% (inactive) and 80.8% (active): [3]
26.4% (inactive) and 86.3% (active): [6]
26% (inactive) and 79.5% (active): [2]
21.2% (inactive) and 81.8% (active): [5]
inactive: [1] 47.3% and 47.2% | [4] -8.75% and 59.2%

CN(C)c1cc(C(C)(C)C)nc(C(C)(C)C)c1
inactive: [1] 7.65% and 3% | [2] -1.1% and -1.8% | [3] 8.6% and 5.1% | [4] 1.25% and -5.95% | [5] 0.3% and -4.75% | [6] 9.05% and 10.4%

O=S(=O)(O)O.[W]
inactive: [1] 27.2% | [2] -7.55% | [3] 14.3% | [4] -5.65% | [5] 18% | [6] -8.95%

C[As+](C)(C)c1cccc(N)c1
inactive: [1] -1.6% | [2] -6.6% | [3] -10.1% | [4] -14.8% | [5] -1% | [6] 0.45%

NC(N)=NCCN=C(N)N
inactive: [1] -2.7% | [2] -30.1% | [3] -29.6% | [4] -24.1% | [5] -53.2% | [6] -9.15%

C[n+]1cccc(C2CCC[N+]2(C)C)c1 (stereo not drawn)
inactive: [1] 4.4% | [2] 7.85% | [3] 8.15% | [4] -10.9% | [5] -9% | [6] -4.6%

CC(CC(C#N)(c1ccccc1)c1ccccc1)N1CCCCC1 (stereo not drawn)
inactive: [1] 27.6% | [2] 14% | [3] -22.9% | [4] 12.1% | [5] 33.5% | [6] 27.4%

Nc1ccc(C(=O)Nc2ccc([As](=O)(O)O)cc2)cc1
inactive: [1] 4.35% | [2] 11.4% | [3] 7.8% | [4] -17.3% | [5] 5.4% | [6] 23.9%

Cc1cnc2ncn(Cc3c[nH]c(=O)[nH]c3=O)c(=O)c2c1
inactive: [1] -0.45% | [2] 5.55% | [3] -8% | [4] 14.2% | [5] -18.4% | [6] -11.5%
